Assay outcomes as filed in PubChem.
ClpP mod: qHTS Assay for Activators of ClpP | Potency, µM (top dose mostly 57.5 µM), inactives show at the highest dose activity change, negative = active | actives 1.9% (n = 340,000) | ATP-dependent Clp protease proteolytic subunit (Bacillus subtilis (strain 168)), P80244 | purified B. subtilis ClpP, FRET peptide cleavage, 20 min; active = well fitted falling curve with a large enough effect; inconclusive = small, poorly fitted or top-dose-only effect; inactive = no such curve, though single readings can be large or run the other way; also: potency is read from the fitted curve at half-maximal effect; the source files actives as falling curves though it sought activators and does not explain the sign; nearly all actives have a fitted effect of over 65% in size
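FRET quenching reversal measured ClpP activation: 10 microg/mL B. subtilis ClpP at pH 8 with the FRET-FV decapeptide, read at 430 nm after 320 nm excitation. The 20-min minus 0-min signal was scaled between DMSO/no-enzyme wells and ADEP (5.8 microM final).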
TRPV1 potentiator: HTS Assay for Compounds that Act as Potentiators of the Vanilloid Receptor 1. actives 0.02% (n = 320,000). TRPV1-expressing cells, Fluo-8 calcium influx, capsaicin EC20 potentiation. potentiation, % at 8.33 µM; in the data active = potentiation above about 80%; inconclusive = between about 30% and that limit; also: 0% is about no effect
Target sequence (Q8NER1 whole entry, looked up): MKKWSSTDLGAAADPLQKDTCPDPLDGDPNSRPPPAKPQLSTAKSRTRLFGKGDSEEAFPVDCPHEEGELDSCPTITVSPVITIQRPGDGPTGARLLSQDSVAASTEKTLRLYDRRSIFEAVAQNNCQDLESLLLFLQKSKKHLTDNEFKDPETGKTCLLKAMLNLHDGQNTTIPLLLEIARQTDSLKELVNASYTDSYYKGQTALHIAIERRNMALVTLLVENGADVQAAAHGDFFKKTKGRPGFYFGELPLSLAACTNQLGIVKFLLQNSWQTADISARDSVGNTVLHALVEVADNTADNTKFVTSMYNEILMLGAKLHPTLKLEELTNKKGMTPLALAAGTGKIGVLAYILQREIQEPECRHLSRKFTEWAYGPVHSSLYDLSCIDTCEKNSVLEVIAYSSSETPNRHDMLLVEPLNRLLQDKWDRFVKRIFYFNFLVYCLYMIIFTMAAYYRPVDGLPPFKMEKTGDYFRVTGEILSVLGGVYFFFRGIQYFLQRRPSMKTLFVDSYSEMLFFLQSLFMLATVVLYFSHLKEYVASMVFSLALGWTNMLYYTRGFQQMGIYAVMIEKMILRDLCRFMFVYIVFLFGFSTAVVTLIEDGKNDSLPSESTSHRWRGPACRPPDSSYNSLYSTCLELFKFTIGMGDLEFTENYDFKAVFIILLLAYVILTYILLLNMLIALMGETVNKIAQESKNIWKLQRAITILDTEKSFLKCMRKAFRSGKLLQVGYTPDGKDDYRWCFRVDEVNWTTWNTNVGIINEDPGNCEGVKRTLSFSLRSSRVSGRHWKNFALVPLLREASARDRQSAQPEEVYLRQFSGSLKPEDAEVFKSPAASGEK
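Fluo-8 calcium influx in TRPV1-expressing cells, kinetic read (ex 480/em 520 nm). Compound added and read 3 min for agonist activity, followed by capsaicin at EC20 final and 2 min further read for enhancement.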
KCNH2 3.1 block: qHTS for Inhibitors of KCHN2 3.1: Mutant qHTS. activity change, % (tested at about 1.8 µM). actives 0.95% (n = 340,000). U2OS KCNH2 3.1, thallium flux FluxOr; hits give low values;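 active = maximum activity change below -70%; inconclusive = maximum activity change from -70% to -50%; inactive = maximum activity change above -50%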;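 also: thallium influx rate constant from kinetic fluorescence after stimulation buffer; % is scaled to controls: 0 for no effect and ±100 for the full control effect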
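Kinetic fluorescence (2 min after stimulation buffer) measures Tl+ influx through KCNH2 3.1 expressed by viral transduction in U2OS cells; the rate constant is normalized against DMSO controls serving as positive and negative references.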
hERG WT inh: qHTS for Inhibitors of KCHN2 3.1: Wildtype qHTS; Voltage-gated inwardly rectifying potassium channel KCNH2 (Homo sapiens), Q12809; AID 720551, 2013; U2OS, BacMam KCNH2, thallium flux FluxOr; hits give low values; activity change, % at 1.84 µM; actives 0.37% (n = 340,000);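 active = maximum activity change below -70%; inconclusive = maximum activity change between -70% and -50%; inactive = maximum activity change above -50%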; also: % is scaled to controls: 0 for no effect and ±100 for the full control effect
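U2OS cells transduced with wild-type KCNH2 virus are loaded with FluxOr dye for 45 min, and thallium flux is measured in kinetic reads before and after stimulation buffer. Rate constants are normalized to DMSO controls.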
p53 reactivation: qHTS assay for re-activators of p53 using a Luc reporter. H1299 p53-A138V BP100-luciferase reporter, luminescence, 24 h. Potency, µM (series often up to 92.2 µM), for inactives: at the highest dose activity change, positive = activation, actives largely listed as activators. actives 0.063% (n = 320,000); active = well fitted activation curve with a large enough effect; inconclusive = small, poorly fitted or top-dose-only effect; inactive = no such curve, though single readings can be large or run the other way; also: potency is read from the fitted curve at half-maximal effect; % of control where 0% means no effect; nearly all actives have a fitted effect of over 45% in size
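H1299 (p53-null), stable ts p53-A138V + BP100-Luc; 1000 cells/well, Opti-MEM/10% FBS; cpd 4 pt, 1:5; 24 h, 37 deg C, 5% CO2; detection reagent 10 min RT; luminescence.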
TRPV1 ag: HTS Assay for Compounds that Act as Agonists of the Vanilloid Receptor 1. Transient receptor potential cation channel subfamily V member 1 (Homo sapiens), Q8NER1. actives 0.19% (n = 320,000). TRPV1-expressing cells, Fluo-8 calcium influx, agonist mode. activation, % at 8.33 µM; in the data active = activation above about 80%; inconclusive = between about 30% and that limit; also: 0% is about no effect
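Fluo-8 calcium influx in TRPV1-expressing cells, kinetic read (ex 480/em 520 nm). Compound added and read 3 min for agonist activity, followed by capsaicin at EC20 final and 2 min further read for enhancement.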
* = called active by the depositor; i = inactive; ? = inconclusive; . = no result shown; ! = a repeat was not active. An excerpt weighted towards active compounds, which were near 2.6% of everything screened.

SMILES	ClpP mod	TRPV1 potentiator	KCNH2 3.1 block	hERG WT inh	p53 reactivation	TRPV1 ag
CCCCNC(=O)c1cnn2c(C)c(Cc3c(C)cc(C)cc3C)c(C)nc12	4.2%	.	.	.	.	.
O=C(N/N=C/c1ccc(Cl)cc1)c1cc2c(s1)-c1ccccc1CC2	28.2µM*	15.0	?	3.0	-8.9%	-1.1
O=C(C1=C[C@@H](c2ccc3c(c2)OCO3)C[C@@H](OCCCCO)O1)N1CCOCC1	-1.2%	-8.7	14.9	-4.8	-2.8%	15.9
CN(CC1CCCN(CCc2ccc(Cl)cc2)C1)C(=O)C(=O)c1ccco1 (configuration not stated)	1.0%	-5.7	-88.7*	-22.5	0.4%	0.5
CC1CCN(S(=O)(=O)c2ccc3c(c2)c(=O)c(C(=O)N2CCCCC2)cn3C)CC1	-3.9%	0.5	-1.0	-5.5	1.7%	5.1
Cc1cccc(N2CCN(C(=O)c3oc(=O)c4ccccc4c3-c3ccccc3)CC2C)c1 (configuration not stated)	-5.1%	.	.	.	.	.
COc1cccc(C2C(C#N)=C(N)N(N(C)C)C3=C2C(=O)CC(C)(C)C3)c1 (configuration not stated)	.	-15.9	5.2	17.0	0.7%	3.4
CC(C)(C)C(=O)Nc1sc2c(c1-c1nc3ccccc3[nH]1)CCCC2	22.4µM*	-10.5	-16.0	-3.0	8.4%	?
Cc1ccc(CNC(=O)Cc2c(C)c3cc4c(C)coc4cc3oc2=O)cc1	-13.9%	.	.	.	.	.
CC(=O)c1ccc(N2CCN(C(=O)c3nn(Cc4ccccc4)c(=O)c4ccccc34)CC2)cc1	.	27.5	-86.0*	?	-4.5%	2.2
COc1ccc(-c2onc(C)c2C)cc1S(=O)(=O)N1CCc2ccccc21	-2.2%	.	.	.	.	.
CCOC(=O)c1[nH]cnc1C(=O)Nc1cccc(N)n1	14.1µM*	-4.1	-7.0	-6.6	8.6%	-0.8
Cc1cccc(NC(=O)c2c(C)cc(C)nc2SCC(=O)Nc2c(C)cc(C)cc2C)c1	-0.4%	.	.	.	.	.
O=C(N/N=C/c1ccccn1)c1cccc([N+](=O)[O-])c1	.	?	-5.5	3.4	11.2%	-1.2
N#Cc1sc2nc(C3CC3)cc(-c3ccc(Cl)cc3)c2c1N	?	-33.6	-72.1*	-6.5	8.4%	-5.5
COc1cc(N(C)C)c(OC)cc1/C=C1\C=Cc2ccccc21	-1.8%	.	.	.	.	.
CSc1nc2ccccc2n1Cc1c(Cl)cccc1Cl	0.0%	1.2	-186.2*	-19.6	1.7%	9.3
CN1CCC(=NNC(=O)C(=O)NC2CCCC2)CC1	31.6µM*	8.8	4.1	5.4	2.1%	-6.3
COc1ccc(C(N)c2csc(Nc3ccc(C(=O)NCCCO)cn3)n2)cc1 (configuration not stated)	28.2µM*	.	.	.	.	.
O=S(=O)(c1ccc(Cl)nc1)N1CCc2ccccc21	-0.1%	7.2	-22.1	-110.7*	-2.7%	-11.5
CCOC(=O)c1[nH]c2ccc(OC)cc2c1NC(=O)CCN1CCCC(C)C1 (configuration not stated)	31.6µM*	-1.8	16.8	4.3	-3.7%	-0.5
O=C(O)CSc1nc2ccc(Cl)cc2[nH]1	25.1µM*	?	12.2	4.4	6.9%	0.5
CCNC(=O)CC1C(=O)N(c2ccccc2)C(=O)N1Cc1ccc(F)cc1 (configuration not stated)	-1.3%	.	.	.	.	.
COc1ccccc1CCNC(=O)c1cccn1-c1nnc(N2CCCC2)s1	-5.5%	.	.	.	.	.
Cc1cc2c(cc1S(=O)(=O)N1CCN(c3cccc(C)c3C)CC1)OCCN2C	28.2µM*	2.9	?	3.9	.	12.1
SMILES	ClpP mod	TRPV1 potentiator	KCNH2 3.1 block	hERG WT inh	p53 reactivation	TRPV1 ag
CC1(Cc2cccc(C(F)(F)F)c2)C(=O)Nc2ccc(-c3ccc(F)c(Cl)c3)cc21 (configuration not stated)	-8.1%	.	.	.	.	.
COc1ccc(CN(C)C(=O)C2CC(=O)N(c3ccc4c(c3)OCCO4)C2)cc1 (configuration not stated)	0.1%	.	-1.0	3.2	.	.
Cc1ccc(CC(=O)NCCCc2ccccc2)cc1	-3.7%	-18.6	11.3	4.9	2.5%	80.3*
COCCN(Cc1ccccc1)C(=S)Nc1ccc(OC(F)F)cc1	.	-10.1	-32.4	-9.4	-10.1%	5.7
O=C(NN=C1CCCCCC1)c1cccs1	-0.4%	7.9	-1.7	7.9	39.8µM*	1.4
CCOc1cc(N2CCOCC2)c(OCC)cc1NC(=O)c1ccc(OCc2c(C)noc2C)c(OC)c1	11.2µM*	11.8	7.5	-9.4	-0.8%	-4.4
COc1cc(OC)c(OC)cc1/C=c1\[nH]c(=O)/c(=C/c2cc(OC)c(OC)cc2OC)[nH]c1=O	2.5%	.	.	.	.	.
CCOC(=O)c1cn(CC(=O)Nc2cccc(Cl)c2)nn1	-2.7%	21.8	-8.2	-3.8	-3.8%	3.1
Cn1c2ccc(F)cc2c2ncn(Cc3ccco3)c(=O)c21	25.1µM*	-7.5	2.6	-15.2	-5.0%	-0.8
COc1ccc(S(=O)(=O)N(C)C[C@@H]2OCCCC[C@H](C)Oc3ccc(NC(=O)Nc4ccc(C(F)(F)F)cc4)cc3C(=O)N([C@H](C)CO)C[C@H]2C)cc1	-11.0%	.	-12.7	-11.3	.	.
CCCCC(=O)N1CC(=O)Nc2ccc(F)cc2C1c1ccccc1 (configuration not stated)	.	?	-14.5	-3.5	-1.1%	-5.2
CCOc1c(OC)ccc2c3c(c(=O)oc12)CCCC3	?	4.0	11.7	-7.5	4.5%	2.1
CC(=O)N1CCN(c2nc(CC(C)C)c3c(c2C#N)CCC3)CC1	-2.2%	21.4	-5.1	2.3	-6.5%	93.1*
Cc1nn(Cc2ccccc2)c(C)c1N	28.2µM*	7.6	1.0	1.2	-4.8%	-4.0
O=C(CSc1nc(-c2ccccc2)c(-c2ccccc2)[nH]1)N1CCN(S(=O)(=O)c2ccccc2)CC1	28.2µM*	4.1	-26.2	-4.9	-0.2%	-0.1
Cc1ccc(O)c(C(=O)c2coc(=N)c(C(=O)NC(C)C)c2)c1	-6.4%	2.8	31.0	0.4	-0.1%	1.8
Cc1nc(CN2C(=O)C3(CCC3)ON=C2c2cccc(Cl)c2)cs1	0.2%	.	.	.	.	.
O=C(O)c1cc(-c2ccc(Cl)cc2)n(-c2ccccc2)n1	.	7.7	8.7	i	-0.1%	3.5
COc1ccc(NS(=O)(=O)c2cc(NC(=O)c3cncc(Br)c3)ccc2OC)cc1	28.2µM*	.	12.0	-9.2	-8.1%	.
CC(C)C1OC2(C)OC(=N)C1(C#N)C(C#N)(C#N)C2c1ccccc1 (configuration not stated)	0.9%	2.4	10.3	3.5	0.6%	2.2
COc1cccc(-c2cnc3c(c2)C(=O)N([C@H](C)CO)C[C@@H](C)[C@H](CN(C)C(=O)Nc2ccccc2F)O3)c1	-0.1%	.	-6.0	-2.0	.	.
